Data on twelve compounds can be found in PubChem BioAssay (Tox21).

Results filed as inconclusive are left out. Activity calls are given as the source filed them. Unless noted, calls follow the shape of the dose curve; as a rule, active = well fitted curve in the direction sought with a large enough effect in the repeat runs; inconclusive = weak or mixed curves; inactive = no such curve, though single readings can be large; an effect the other way counts as inactive or inconclusive.

A short description of assay [1]: qHTS assay to identify small molecule agonists of the vitamin D receptor (VDR) signaling pathway - cell viability counter screen (AID 743224). Also: series mostly up to about 63 µM; nearly all actives have a fitted effect of over 50% in size. The procedure, abridged:
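Viability is measured in the same wells as the VDR-bla reporter assay: after 16 h compound treatment and 2 h substrate loading, CellTiter-Glo is added and luminescence read 30 min later.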

Assay [2] is described as follows: qHTS assay to identify small molecule antagonists of the vitamin D receptor (VDR) signaling pathway - cell viability counter screen (AID 743225). Also: nearly all actives have a fitted effect of over 50% in size. Put shortly: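 VDR-UAS-bla HEK 293T cells were plated and incubated 4 h at 37C, then dosed with compound plus 3 nM (final) 1-alpha,25-dihydroxyvitamin D3 for 16 h. After the 2 h beta-lactamase read, viability in the same wells was read as CellTiter-Glo luminescence after 30 min at room temperature.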
In general terms: Quantitative high-throughput screening tests each substance at several concentrations.

A short description of assay [3]: qHTS assay to identify small molecule agonists of the NFkB signaling pathway (AID 1159509; active = well fitted curve in the direction sought with a large enough effect in the signal ratio in the repeat runs, not every such curve was filed as active; the % refers to the signal ratio; also: series mostly up to about 61 µM). Put shortly:
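After overnight attachment, reporter cells received test compounds, DMSO or positive controls and were incubated 5 hr at 37 C. FRET substrate was then added for 1.5 hr at room temperature before dual-emission fluorescence reading.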

Assay [4] in a line: qHTS assay to identify small molecule agonists of the NFkB signaling pathway - cell viability counter screen (AID 1159515; calls by dose curve; also: series mostly up to about 61 µM; nearly all actives have a fitted effect of over 55% in size). Put shortly: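 Multiplexed viability readout: after the 5 hr compound exposure and 1.5 hr FRET substrate step, CellTiter-Glo reagent went into the same NFkB-bla ME-180 wells; ATP luminescence was measured after 30 min at room temperature.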
Assay [5] can be described thus: qHTS assay to identify small molecule agonists of the endoplasmic reticulum stress response signaling pathway (AID 1159516; active = well fitted activation curve with a large enough effect in the signal ratio in the repeat runs, not every such curve was filed as active; the % refers to the signal ratio). The procedure, abridged: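 Tox21 10K library screened in quantitative HTS format on ESRE-bla HeLa cells, a beta-lactamase reporter under ER stress response element control; 5 hr treatment, FRET read.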
Assay [6] in a line: qHTS assay to identify small molecule antagonists of the retinoid-related orphan receptor gamma (ROR-gamma) signaling pathway - cell viability counter screen (AID 1159520). Also: nearly all actives have a fitted effect of over 50% in size. The procedure, abridged: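 Tet-on ROR gamma CHO cells (1,000/well) were plated 4 hr, given compounds in DMSO for 2 hr at 37 C, then induced with 1 uM final doxycycline for 16 hr. Viability was read as ATP by CellTiter-Glo luminescence after 30 min.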

For assay [7], the target named is Nuclear receptor ROR-gamma (Homo sapiens) (UniProt P51449). Nature of the assay: qHTS assay to identify small molecule antagonists of the retinoid-related orphan receptor gamma (ROR-gamma) signaling pathway (AID 1159521;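 also: CHO cells with doxycycline inducible ROR-gamma driving an RORE luciferase reporter; top concentration of the series differs between compounds; nearly all actives have a fitted effect of over 50% in size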). The procedure, abridged:
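Tet-on ROR-gamma CHO cells with ROR response element-luciferase reporter; compounds added 2 hr before 1 uM doxycycline induction, then 16 hr at 37 C. Antagonism scored as decreased ONE-Glo luminescence.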

Assay [8] is described as follows: qHTS assay to identify small molecule agonists of the AP-1 signaling pathway - cell viability counter screen (AID 1159525; calls by dose curve; also: nearly all actives have a fitted effect of over 55% in size). The procedure, abridged: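 ME-180 AP-1-bla, 2500 cells/well, Opti-MEM + 0.5% dialyzed FBS; overnight 37 °C; cpd 15-pt titration, 5 h 37 °C; CellTiter-Glo 30 min RT; luminescence read; normalised to TOAB and DMSO controls.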
A short description of assay [9]: qHTS assay to identify small molecule agonists of the AP-1 signaling pathway (AID 1159526; calls by dose curve).
Assay [10] deals with Retinoic acid receptor RXR-alpha (Homo sapiens) (UniProt P19793). Nature of the assay: qHTS assay to identify small molecule agonists of the RXR signaling pathway (AID 1159527; calls by dose curve; also: nearly all actives have a fitted effect of over 35% in size; also: potency is read from the fitted curve at half-maximal effect). Put shortly: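 GeneBLAzer RXR-alpha-UAS-bla HEK 293T cells in 2% charcoal-stripped FBS medium were exposed to compounds for 16 hr at 37 C in agonist mode. Beta-lactamase reporter read as 460/530 nm FRET ratio after 2 hr substrate loading.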

Assay [11] in a line: qHTS assay to identify small molecule agonists of the RXR signaling pathway - cell viability counter screen (AID 1159529). Put shortly: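 RXR-alpha-UAS-bla HEK 293T cells in medium with 2% charcoal-stripped FBS were pre-incubated 5 hr, then compound-treated 16 hr at 37 C. Viability was read by CellTiter-Glo luminescence in the same wells as the beta-lactamase assay, with tetraoctyl ammonium bromide as positive control.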

A short description of assay [12]: qHTS assay to identify small molecule antagonists of the retinoid acid receptor (RAR) signaling pathway - cell viability counter screen (AID 1159551). Also: nearly all actives have a fitted effect of over 35% in size. The procedure, abridged:
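Cytotoxicity counter screen in C3RL4 cells: 6 h compound exposure with 1 uM retinol (final), viability from cellular ATP by luminescence.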

Assay [13] can be described thus: qHTS assay to identify small molecule agonists of the endoplasmic reticulum stress response signaling pathway - cell viability counter screen (AID 1159517; calls by dose curve). Put shortly: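 Luminescence readout: CellTiter-Glo, 30 min RT, same wells as the ESRE-bla reporter read. HeLa ESRE-bla, 1,500 cells/well, o/n 37 C; cpd 5 hr 37 C/5% CO2.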
Assay [14] is described as follows: qHTS assay to identify small molecule antagonists of the retinoic acid receptor (RAR) signaling pathway (AID 1159552; also: nearly all actives have a fitted effect of over 50% in size). Put shortly: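 Retinol signaling pathway inhibitors screened in C3RL4 RARE-luciferase reporter cells seeded overnight at 37 C, then compounds added with 1 uM (final) retinol as pathway substrate. After 6 hr at 37 C, luciferase luminescence read after 30 min at room temperature.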

Assay [15] can be described thus: qHTS assay to identify small molecule agonists of the retinoic acid receptor (RAR) signaling pathway (AID 1159553). Put shortly:
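Agonist activity was scored in C3RL4 cells bearing a retinoic acid response element luciferase construct. Cells were treated with compounds for 6 hr at 37 C, and luciferase signal was measured as luminescence.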

Sequence of Retinoic acid receptor RXR-alpha (Homo sapiens) (P19793 whole entry, looked up): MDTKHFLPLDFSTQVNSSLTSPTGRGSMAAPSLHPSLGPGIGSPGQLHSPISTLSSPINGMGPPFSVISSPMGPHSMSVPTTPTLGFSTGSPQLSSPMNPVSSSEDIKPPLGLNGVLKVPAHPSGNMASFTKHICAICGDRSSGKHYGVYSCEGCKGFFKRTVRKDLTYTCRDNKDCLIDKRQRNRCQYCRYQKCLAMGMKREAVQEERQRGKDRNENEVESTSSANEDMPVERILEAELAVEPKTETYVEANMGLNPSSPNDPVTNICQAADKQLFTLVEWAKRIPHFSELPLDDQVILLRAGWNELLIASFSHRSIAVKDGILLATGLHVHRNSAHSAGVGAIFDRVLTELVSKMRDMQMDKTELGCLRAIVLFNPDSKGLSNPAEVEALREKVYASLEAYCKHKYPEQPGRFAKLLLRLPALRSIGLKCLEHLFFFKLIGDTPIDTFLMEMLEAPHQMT

As to `CN/C(=N\[N+](=O)[O-])NCC1CCOC1` (configuration not stated), the Potency result in assay [1], in assay [6], in assay [7], in assay [8], in assay [10] and in assay [11] was “inactive” each time. Also, the Potency result in assay [12] is “inactive”. The compound was called inactive in assay [2], in assay [3], in [4], in [5] and in assay [9].

As to `CCOC(=O)C(c1c(O)c2ccccc2oc1=O)c1c(O)c2ccccc2oc1=O`, the Potency result in assay [1], in assay [6], in assay [7], in [8], in assay [10] and in assay [11] was “inactive” in each case. Further, the Potency entry in assay [12] was “inactive”. Further, the result in assay [3], in [4], in assay [5] and in assay [9] was inactive.

`CC(C)COP(=O)(OCC(C)C)OCC(C)C`: the Potency result in [1], in [13], in assay [6], in assay [7], in assay [8] and in assay [10] was “inactive” in each case. Besides, the Potency result in assay [11] and in assay [12] was “inactive” in each case. In addition, the compound was called inactive in assay [2], in assay [3], in assay [5] and in [9].

Regarding `CCCSC(=O)Cl`, the Potency entry in [1], in [6], in [7], in [11], in [12] and in assay [14] was “inactive” in each case. Moreover, in assay [15], the Potency result was “inactive”. Moreover, the outcome in assay [2], in assay [3], in [4], in assay [5] and in assay [9] was inactive.

In the case of `CCCCc1ccc(O)cc1`, the Potency entry in assay [1], in [6], in [7], in assay [8], in assay [10] and in assay [11] was “inactive” each time. Moreover, the Potency entry in [12], in assay [14] and in assay [15] was “inactive” in each case. In addition, the compound was classed as inactive in assay [2], in [3], in assay [4] and in assay [5].

With `CN1C[C@@H](NS(=O)(=O)N(C)C)C[C@@H]2c3cccc4c3c(cn4C)C[C@H]21`, the Potency result in [1], in assay [6], in assay [7], in assay [8], in [11] and in assay [12] was “inactive” each time. Further, the result in assay [2], in assay [3], in [4], in [5] and in assay [9] was inactive.

Consider `O=C1OC(CCN2CCCCC2)OC1(c1ccccc1)c1ccccc1` (configuration not stated), for which the Potency result in assay [1], in assay [6], in assay [7], in assay [10], in assay [11] and in assay [12] was “inactive” throughout. The outcome in assay [2], in assay [3], in [4] and in assay [5] was inactive.

On to `CCOP(=O)(N=C1SCCS1)OCC`, for which the Potency entry in [1], in [6], in assay [7], in [10], in [11] and in assay [12] was “inactive” each time. Besides, the compound was called inactive in assay [3], in assay [4], in assay [5] and in assay [9].

As for `COc1cc(OC)nc(NC(=O)NS(=O)(=O)c2ncccc2OCC(F)(F)F)n1`, the Potency result in assay [1], in assay [6], in assay [7], in assay [8], in assay [10] and in assay [11] was “inactive” each time. Further, the Potency result in assay [12] is “inactive”. Further, the compound was called inactive in [3], in assay [4], in [5] and in assay [9].

Regarding `CC(C)(C)NCC(O)c1cc(Cl)c(N)c(Cl)c1` (configuration not stated), the Potency result in [1], in assay [6], in assay [8], in assay [10], in [11] and in assay [12] was “inactive” throughout. Besides, the compound was called inactive in assay [2], in assay [3], in assay [4], in assay [5] and in assay [9].

For the compound `C1CCC(C2CCCCC2)CC1`, the Potency result in assay [1], in [6], in [8], in assay [12], in assay [14] and in assay [15] was “inactive” throughout. The outcome in [3], in assay [4], in assay [5] and in assay [9] was inactive. Further, in assay [10], the Potency is 38.9 µM (active).

As to `CCCCN(CCCCO)N=O`, the Potency result in assay [1], in assay [6], in assay [7], in assay [8], in assay [11] and in assay [12] was “inactive” each time. The Potency result in assay [14] and in assay [15] was “inactive” each time. Also, the compound was classed as inactive in [2], in assay [3], in assay [4], in [5] and in [9].
